{
  "source": "PubChem BioAssay (NCATS)",
  "note": "Unmarked numbers belong to inactive results. Calls of active or inactive are those of the source. Calls come from the whole dose curve; as a rule, active = well fitted curve in the direction sought with a large enough effect; inconclusive = small, poorly fitted or top-dose-only effect, or another doubt; inactive = no such curve, though single readings can be large or run the other way.",
  "data": [
    {"biological_target": "Alpha-galactosidase (Coffea arabica) (UniProt Q42656)", "sequence (Q42656 whole entry, looked up)": "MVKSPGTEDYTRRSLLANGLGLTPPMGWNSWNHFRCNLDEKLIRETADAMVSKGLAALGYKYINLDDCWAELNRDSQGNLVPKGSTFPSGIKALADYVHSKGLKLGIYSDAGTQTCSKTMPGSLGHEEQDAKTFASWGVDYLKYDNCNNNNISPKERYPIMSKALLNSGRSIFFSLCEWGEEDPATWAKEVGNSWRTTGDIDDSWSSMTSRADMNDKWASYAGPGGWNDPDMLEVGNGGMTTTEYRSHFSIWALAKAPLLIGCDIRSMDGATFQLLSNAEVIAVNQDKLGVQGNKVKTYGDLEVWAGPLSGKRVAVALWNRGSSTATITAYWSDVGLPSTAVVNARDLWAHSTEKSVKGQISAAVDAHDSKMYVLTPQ", "test": "Counterscreen for Glucocerebrosidase Inhibitors: qHTS Assay for Coffee Bean alpha-Galactosidase at pH 4.5 (AID 957);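 note: plate controls were enzyme alone for no effect and no enzyme for full effect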", "conditions": "purified coffee bean alpha-galactosidase, fluorogenic substrate; series mostly up to 76.9 µM; activity change, negative = inhibition: at the top concentration", "procedure,_shortened": "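Enzyme is added first (2 nM final), then compounds titrated from 0.7 nM to 77 uM, then 80 uM 4-methylumbelliferyl alpha-D-galactopyranoside; after 20 min at room temperature a pH 10 NaOH/glycine stop precedes fluorescence reading at 365/440 nm.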", "units": {"activity change, negative = inhibition": "%"}, "values": [
      {"compound": "CN1CCN(CCCN2c3ccccc3Sc3ccc(Cl)cc32)CC1", "activity change, negative = inhibition": -0.79},
      {"compound": "CC(=O)[C@H]1CC[C@H]2[C@@H]3CC[C@H]4C[C@H](O)CC[C@]4(C)[C@H]3C(=O)C[C@]12C", "activity change, negative = inhibition": 1.84},
      {"compound": "COc1cc2c(c(OC)c1OC)-c1ccc(OC)c(=O)cc1[C@@H](NC(C)=O)CC2", "activity change, negative = inhibition": -3.14},
      {"compound": "NNCCc1ccccc1", "activity change, negative = inhibition": -1.66},
      {"compound": "Cc1cccc(C)c1NC1=NCCCS1", "activity change, negative = inhibition": 3.62},
      {"compound": "CC(C)[N+](C)(CCOC(=O)C1c2ccccc2Oc2ccccc21)C(C)C", "activity change, negative = inhibition": -0.902},
      {"compound": "Cc1[nH]c(=O)c(C#N)cc1-c1ccncc1", "activity change, negative = inhibition": 2.19},
      {"compound": "N#CC(C#N)=Cc1ccc(O)c(O)c1", "activity change, negative = inhibition": -3.65},
      {"compound": "CCN(CC)C(=S)SSC(=S)N(CC)CC", "activity change, negative = inhibition": -4.34},
      {"compound": "CC(C)(C)NC(=O)[C@H]1CC[C@H]2[C@@H]3CC[C@H]4NC(=O)C=C[C@]4(C)[C@H]3CC[C@]12C", "activity change, negative = inhibition": -1.81},
      {"compound": "CCOC(=O)N1CCC(=C2c3ccc(Cl)cc3CCc3cccnc32)CC1", "activity change, negative = inhibition": -2.47},
      {"compound": "CC1=C(/C=C/C(C)=C/C=C/C(C)=C/C(=O)Nc2ccc(O)cc2)C(C)(C)CCC1", "activity change, negative = inhibition": -4.49},
      {"compound": "NN=C(N)N", "outcome": "inactive"},
      {"compound": "Cn1cnc([N+](=O)[O-])c1Sc1ncnc2nc[nH]c12", "activity change, negative = inhibition": -1.13},
      {"compound": "CC1=NS(=O)(=O)c2cc(Cl)ccc2N1", "activity change, negative = inhibition": 0.0065},
      {"compound": "CCN(CC)CCOC(=O)C1(C2CCCCC2)CCCCC1", "activity change, negative = inhibition": -7.38},
      {"compound": "O=c1c(O)c(-c2ccc(O)c(O)c2)oc2cc(O)cc(O)c12", "activity change, negative = inhibition": 0.726},
      {"compound": "Clc1cccc(N2CCNCC2)c1", "activity change, negative = inhibition": -0.986},
      {"compound": "Cc1cn([C@H]2C=C[C@@H](CO)O2)c(=O)[nH]c1=O", "activity change, negative = inhibition": -0.871},
      {"compound": "CC/C(=C(\\c1ccccc1)c1ccc(OCCN(C)C)cc1)c1ccccc1", "activity change, negative = inhibition": -6.22}
    ]}
  ]
}
